# Experimental data taken from PubChem BioAssay (NCATS).
# Inconclusive results are not listed. Where a call stands in place of a potency, no number is given. Active and inactive are the calls of the source. The call rests on the fitted dose curve; in most records, active means well fitted cell-killing curve with a large enough effect; inconclusive means small, poorly fitted or top-dose-only effect; inactive means no such curve, though single readings can be large or run the other way.
# Assay: qHTS of pediatric cancer cell lines to identify multiple opportunities for drug repurposing: Primary screen for Rh30 cells (AID 1347107); further: nearly all actives have a fitted effect of over 75% in size
# Conditions: Rh30 rhabdomyosarcoma viability, CellTiter-Glo luminescence, 48 h; series mostly up to 46 µM
# Procedure, shortened: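 Viability after 48 h compound treatment at 37C, 500-1,000 cells/well, read as ATP luminescence with CellTiter-Glo. Primary screens used 11-point (MIPE, 0.78 nM-46 µM) or 8-point (NPC, 0.59 nM-46 µM) final concentrations; follow-up screens used 11-point dilutions.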
# Potency means the concentration at half of the fitted maximal effect.
row,Compound,Potency
1,COc1ccc(C(=O)c2c(C)n(CCN3CCOCC3)c3cc(I)ccc23)cc1,inactive
2,O=S(=O)(F)Cc1ccccc1,inactive
3,C=CCON=C(C[C@H]1O[C@@H]2O[C@]3(C)CC[C@@H]4[C@H](C)CC[C@@H]([C@H]1C)[C@@]24OO3)[C@H]1O[C@@H]2O[C@]3(C)CC[C@H]4[C@H](C)CC[C@@H]([C@@H]1C)[C@@]24OO3,inactive
4,CN1CCN(c2ccc([N+](=O)[O-])c3no[n+]([O-])c23)CC1,inactive
5,O=C(Nc1ccncc1)C(=O)c1cn(Cc2ccc(Cl)cc2)c2ccccc12,inactive
6,COc1ccc(N(C(=O)Oc2c(C)cccc2C)c2ccnc(Nc3ccc(N4CCN(C)CC4)cc3)n2)c(OC)c1,inactive
7,CCc1c(C(=O)C(N)=O)c2c(OCC(=O)O)cccc2n1Cc1ccccc1,inactive
8,COc1ccc2c(c[n+](C)c3c4cc5c(cc4ccc23)OCO5)c1OC,20.9 µM (active)
9,CC(C)[C@]12O[C@@H]1[C@@H]1O[C@]13[C@]1(O[C@H]1C[C@@H]1C4=C(CC[C@@]13C)C(=O)OC4)[C@H]2O,inactive
10,CC(C)[C@H]1C(=O)N[C@H](CO)Cc2c[nH]c3cccc(c23)N1C,inactive
11,O=C(N[C@@H](COc1ccc2[nH]c(=O)[nH]c2c1)c1ccccc1)c1cccn(Cc2ccc(F)c(F)c2)c1=O,inactive
12,CC(=CCCC1=CCC(C2=CC(=O)OC2O)OC1O)CCC1=C(C)CCCC1(C)C (stereo not drawn),inactive
13,CC(=Cc1csc(C)n1)[C@@H]1C[C@H]2O[C@@H]2CCC[C@H](C)[C@@H](O)[C@@H](C)C(=O)C(C)(C)[C@@H](O)CC(=O)O1,inactive
14,ClC1=C(Cl)[C@]2(Cl)[C@@H]3[C@@H]4C[C@@H]([C@H]5O[C@@H]45)[C@@H]3[C@@]1(Cl)C2(Cl)Cl,inactive
15,CC=C(C)C(=O)N[C@@H](c1ccccc1)[C@@H](O)C(=O)O[C@H]1C[C@@]2(O)[C@@H](OC(=O)c3ccccc3)[C@@H]3[C@]4(OC(C)=O)CO[C@@H]4C[C@H](O)[C@@]3(C)C(=O)[C@H](OC(C)=O)C(=C1C)C2(C)C,inactive
16,CC(=O)O[C@@]12CO[C@H]1C[C@H](O)[C@@]1(C)C(=O)[C@H](O)C3=C(C)[C@@H](O)C[C@@](O)([C@@H](OC(=O)c4ccccc4)[C@@H]21)C3(C)C,inactive
17,CC(C)(C)c1cc(C=C(C#N)C#N)cc(Br)c1O,inactive
18,CC(C)(C)C(O)C(Oc1ccc(Cl)cc1)n1cncn1 (stereo not drawn),inactive
19,CC1(C)CC/C(=C/c2ccc(Cl)cc2)C1(O)Cn1cncn1 (stereo not drawn),inactive
20,S=C(SSC(=S)N1CCCCC1)N1CCCCC1,inactive
21,C[C@H]1CCCC=CC2C[C@H](O)C[C@@H]2[C@H](O)C=CC(=O)O1 (stereo partly drawn),inactive
22,CC[C@H]1C=CC=CC[C@@H](C)[C@H](O)[C@@](C)(O)C(=O)[C@@H](C)[C@H](O)[C@@H](C)C(=O)[C@@H](C)[C@H](O)[C@@H](C)C=CC(=O)O[C@@H]2[C@@H](C)[C@H](CC1)O[C@]1(CC[C@H](C)[C@H](C[C@@H](C)O)O1)[C@H]2C,inactive
23,CC(=Cc1csc(C)n1)[C@@H]1C[C@H]2O[C@]2(C)CCC[C@H](C)[C@@H](O)[C@@H](C)C(=O)C(C)(C)[C@@H](O)CC(=O)O1,inactive
